Data reported in PubChem BioAssay (NCI).
About 83,000 compounds went through this panel and 20% of them were active in at least one assay; those are over-represented in the sample as a whole.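 A percent growth of 40 corresponds to 60% growth inhibition; 0 means no net growth; -100 means all cells died. Active threshold: below 10.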 Unmarked numbers belong to inactive results. Calls of active or inactive are those of the source.

What was measured:
Assay in all cases: NCI-60 one-dose screen, 48 h (100 = growth as untreated, 0 = no growth, -100 = all killed)
Settings in all cases: 10 µM unless noted
NCI-H23 lung = test system: NCI-H23 lung
NCI-H226 lung = test system: NCI-H226 lung
NCI-H322M lung = test system: NCI-H322M lung
HOP-62 NSCLC = test system: HOP-62 NSCLC
NCI-H460 lung = test system: NCI-H460 lung
A549/ATCC NSCLC = test system: A549/ATCC NSCLC
786-0 renal = test system: 786-0 renal
COLO 205 colon = test system: COLO 205 colon
DU-145 prostate = test system: DU-145 prostate
K-562 leukemia = test system: K-562 leukemia
MALME-3M melanoma = test system: MALME-3M melanoma
MDA-MB-231 breast = test system: MDA-MB-231 breast
RXF 393 renal = test system: RXF 393 renal
SF-268 CNS = test system: SF-268 CNS
SF-295 CNS = test system: SF-295 CNS
SF-539 CNS = test system: SF-539 CNS
UACC-257 melanoma = test system: UACC-257 melanoma
NCI-H522 lung = test system: NCI-H522 lung
M14 melanoma = test system: M14 melanoma

Compound	growth (NCI-H23 lung)	growth (NCI-H226 lung)	growth (NCI-H322M lung) [%]	growth (HOP-62 NSCLC)	growth (NCI-H460 lung)	growth (A549/ATCC NSCLC)	growth (786-0 renal)	growth (COLO 205 colon)	growth (DU-145 prostate)	growth (K-562 leukemia)	growth (MALME-3M melanoma)	growth (MDA-MB-231 breast)	growth (RXF 393 renal)	growth (SF-268 CNS)	growth (SF-295 CNS)	growth (SF-539 CNS)	growth (UACC-257 melanoma)	growth (NCI-H522 lung)	growth (M14 melanoma)
c1csc(-c2cnc3nonc3n2)c1	72.8%	88.1%	90.4	87.9%	102%	94.2%	101%	91.3%	108%	67.4%	100%	82%	117%	88.7%	101%	96.8%	75.3%		
CCCCCCCC/C=C/CCCCCCCC1=NC(C)(C)CN1C(C)C	-2.44% (active)	61.4%	76.8	-79.6% (active)	-45.9% (active)	15.7%		-67.3% (active)	21.9%	-54.5% (active)	-19.5% (active)	-9.32% (active)	-68.1% (active)	4.16% (active)	6.07% (active)	8.28% (active)	11.1%	-57.6% (active)	-75.3% (active)
CCCCCCCCCCCCCCCC1=NC(C)(C)CN1C(C)C	0.554% (active)	-5.35% (active)	34.6	-77.4% (active)	-53.7% (active)	-57.2% (active)		-64.6% (active)	7.67% (active)	-50.3% (active)	-49% (active)	-62.2% (active)	-68.9% (active)	-55.2% (active)	-48.1% (active)	-79.6% (active)	-31.2% (active)	-68.1% (active)	-71.4% (active)
CC(C)CCSc1nc(Nc2ccccc2)c(C#N)c(-c2ccc(F)cc2)n1	74.4%	90.7%	49.8	56.5%		25.3%	-9.8% (active)	18.6%	82.3%	38.8%	68.4%	46.2%	82%	79.1%	34.5%	52.7%	52.7%	61%	70.1%
CN1C2CCC1/C(=C\c1ccc(F)cc1)C(=O)/C2=C/c1ccc(F)cc1	47.9%	55.6%	50.3	76.7%		36.6%	43.8%	14.8%	9.38% (active)	16.2%	61.7%	53.7%	66.2%	63%	72%	73.6%	25.8%	34.4%	41.2%
Cc1ccc(NC(=O)c2sc3nc4c(cc3c2N)C(=O)CCC4)cc1Cl	100%	102%	109	110%	106%	101%	104%	128%	109%	93%	112%	113%	117%	115%	80%	102%	95.1%		122%
O=C(Nc1cccc(N=Cc2c(O)ccc3ccccc23)c1)c1ccccc1	95.8%	94.1%	95	86.9%		94.7%	93.4%	105%	98.2%	97.3%	102%	94.1%	90.4%	89.1%	95.2%	90.5%	91.6%	76.8%	91.1%
Cc1ccc(Nc2cccc3ccccc23)cc1	83.6%	90.1%	82.8	91.9%		90.5%	88.9%	101%	109%	63%	94.2%	88.5%	91.2%	92.4%	112%	99.8%	86.4%	68.4%	89.6%
CCCCCCCCCCCCNC(=O)N[C@H](C(=O)N[C@H]1/C=C/OCCNC(=O)/C=C/[C@H](C(C)C)NC1=O)C(C)C	60.4%	-3.01% (active)	97.1	76.7%		94.7%	99.8%		66.9%		71%	81.2%	83.6%	46.2%	95.2%	54.6%	93.1%	47.6%	87.2%
